High-throughput results (PubChem)
In the library only some 2.4% were active in any assay of this set; here they are far more common.
Pf Dd2 growth: P. falciparum Dd2 growth inhibition; SYBR Green, 72 h; stronger effect = lower value; activity change, % at 10 µM; 2.3% of 94,000 active; AID 1159554; in the data active means activity change below about -80%
C diff HTS: blocks growth of Clostridium difficile | AID 1259249 | Clostridium difficile clinical isolate growth, OD600, 24 h; stronger effect = lower value | growth activity, negative = inhibition, % at 16 µg/mL (by protocol) | 0.25% of 86,000 active;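 active means mean growth activity at or below -80% and every replicate also at or below -80%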;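 further: 0% = DMSO wells and -100% = levofloxacin 16 µg/mL wells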
* hit, by the source's call; nt = no result given.

SMILES | Pf Dd2 growth | C diff HTS
C[C@@H]1CN([C@@H](C)CO)C(=O)Cc2cc(NC(=O)Cc3cn(C)c4ccccc34)ccc2O[C@H]1CN(C)Cc1ccc(Cl)c(Cl)c1 | -81.7* | 6.5
C[C@@H]1CN([C@@H](C)CO)C(=O)c2cc(C#CCc3ccccc3)cnc2O[C@H]1CN(C)CC1CCCC1 | -86.4* | 3.6
COc1ccccc1C#Cc1ccc([C@H]2[C@@H](CO)N3CCCCN(C(=O)C4CCCC4)C[C@@H]23)cc1 | 5.0 | -15.3
COc1ccc(S(=O)(=O)N2CC3(CN(Cc4ccccc4OC)[C@H](CO)c4[nH]c5cc(OC)ccc5c43)C2)cc1 | -45.9 | -7.3
C/C=C/c1ccc2c(c1)O[C@H](CN(C)C(=O)Cc1ccccc1)[C@H](C)CN([C@@H](C)CO)S2(=O)=O | 12.8 | -0.3
C[C@@H]1CN([C@H](C)CO)C(=O)c2c(c3ccccc3n2C)-c2ccccc2CO[C@H]1CN(C)C(=O)Cc1ccccc1 | -21.8 | -7.6
C[C@H]1CN([C@@H](C)CO)C(=O)c2cccc(NS(C)(=O)=O)c2O[C@@H]1CN(C)Cc1ccc(-c2ccccc2)cc1 | -84.0* | 0.7
Cc1ccc(S(=O)(=O)Nc2ccc3c(c2)C(=O)N([C@@H](C)CO)C[C@H](C)[C@H](CN(C)S(=O)(=O)c2ccc(F)cc2)O3)cc1 | -21.0 | -2.1
C[C@@H]1CN([C@@H](C)CO)C(=O)c2cc(NC(=O)c3ccccc3)ccc2O[C@@H](C)CCCCO[C@@H]1CN(C)C(=O)Nc1cccc2ccccc12 | -87.4* | 1.8
C[C@@H]1CCCCO[C@@H](CN(C)C(=O)Nc2cccc3ccccc23)[C@H](C)CN([C@@H](C)CO)C(=O)c2cc(NC(=O)c3ccncc3)ccc2O1 | -73.4 | 14.4
Cc1ccc(S(=O)(=O)Nc2ccc3c(c2)C(=O)N([C@H](C)CO)C[C@@H](C)[C@H](CN(C)Cc2ccc(C(F)(F)F)cc2)OCCCC[C@@H](C)O3)cc1 | -72.6 | 48.1
CO[C@@H]1CN(C)C(=O)c2cc(NC(=O)Nc3ccc(Cl)cc3)ccc2OC[C@H](C)NC[C@@H]1C | -12.1 | -3.5
COc1ccc2c3c([nH]c2c1)[C@H](CO)N(C(=O)NC(C)C)CC31CCN(C(=O)NC2CCCC2)CC1 | -52.6 | -13.8
COc1ccc(S(=O)(=O)N(C)C[C@H]2OCCCC[C@H](C)Oc3ccc(NS(=O)(=O)c4ccc(C)cc4)cc3C(=O)N([C@@H](C)CO)C[C@H]2C)cc1 | -82.3* | 1.0
C[C@@H]1CN([C@@H](C)CO)C(=O)Cc2cc(NC(=O)CCC(F)(F)F)ccc2O[C@@H]1CN(C)Cc1ccc(C(F)(F)F)cc1 | -2.9 | -3.3
CO[C@H]1CN(C)C(=O)c2ccc(NC(=O)C3CC3)cc2OC[C@H](C)N(Cc2ccccc2)C[C@H]1C | -17.0 | nt
CCCC#Cc1cnc2c(c1)C(=O)N([C@H](C)CO)C[C@@H](C)[C@H](CN(C)C(=O)Nc1cc(F)ccc1F)O2 | -81.3* | -10.8
COc1ccc(NC(=O)N(C)C[C@@H]2OCc3ccccc3-c3c(n(C)c4ccccc34)C(=O)N([C@@H](C)CO)C[C@@H]2C)c(OC)c1 | -83.3* | -1.1
C/C=C/c1ccc([C@@H]2[C@@H](CN(C)C(=O)CC3CC3)N(C(=O)C3CC3)[C@H]2CO)cc1 | 3.8 | -1.5
C[C@@H]1CCCCO[C@@H](CN(C)Cc2ccc(C(F)(F)F)cc2)[C@H](C)CN([C@H](C)CO)C(=O)c2cc(NC(=O)CCCN(C)C)ccc2O1 | -88.9* | 6.0
CC(C)NC(=O)Nc1ccc2c(c1)C(=O)N([C@H](C)CO)C[C@@H](C)[C@@H](CN(C)S(=O)(=O)c1cccs1)OCCCC[C@H](C)O2 | nt | -6.5
COc1ccccc1-c1ccc2c(c1)O[C@H](CN(C)S(=O)(=O)c1ccc(C)cc1)[C@@H](C)CN([C@@H](C)CO)S2(=O)=O | -73.8 | 5.1
COc1cccc(-c2cccc(-c3nc(C(=O)Nc4ccc(-c5ccccc5)cc4)cc4c3[C@@H](CCO)N(S(=O)C(C)(C)C)C4)c2)c1 (stereo partly drawn) | -84.2* | -10.3
C[C@@H]1CN([C@@H](C)CO)C(=O)c2cccc(NS(=O)(=O)c3ccccc3)c2O[C@H]1CN(C)Cc1ccc(-c2ccccc2)cc1 | -84.2* | nt
C[C@@H]1CN([C@H](C)CO)C(=O)Cc2cc(NC(=O)Nc3ccccc3)ccc2O[C@@H]1CN(C)Cc1ccc(-c2ccccc2)cc1 | 32.1 | 4.5
SMILES | Pf Dd2 growth | C diff HTS
C[C@H]1CCCCO[C@@H](CN(C)Cc2ccc(C(F)(F)F)cc2)[C@@H](C)CN([C@@H](C)CO)C(=O)c2cc(NC(=O)CCCN(C)C)ccc2O1 | -85.1* | 0.3
C[C@H](CO)N1C[C@H](C)[C@@H](CN(C)C(=O)Nc2ccccc2)Oc2ccc(NC(=O)Nc3ccc4c(c3)OCO4)cc2CC1=O | 6.1 | -14.5
CCCNC(=O)Nc1ccc2c(c1)OC[C@@H](C)N(Cc1ccncc1)C[C@H](C)[C@H](OC)CN(C)C2=O | -12.5 | 2.1
COc1ccc(C#Cc2ccc3c(c2)[C@H]2[C@H](CCN2C(=O)C2CCC2)[C@@H](CO)N3)cc1 | -86.3* | -3.4
Cc1noc(C)c1S(=O)(=O)Nc1ccc2c(c1)C(=O)N([C@@H](C)CO)C[C@H](C)[C@H](CN(C)Cc1ccc3c(c1)OCO3)OCCCC[C@H](C)O2 | -62.5 | 3.0
Cc1noc(C)c1S(=O)(=O)Nc1ccc2c(c1)C(=O)N([C@@H](C)CO)C[C@@H](C)[C@@H](CN(C)Cc1ccc(Cl)c(Cl)c1)OCCCC[C@@H](C)O2 | -82.3* | 6.6
COc1ccc(S(=O)(=O)N(C)C[C@H]2Oc3ccc(NS(=O)(=O)c4cn(C)cn4)cc3CC(=O)N([C@H](C)CO)C[C@H]2C)cc1 | 2.4 | -0.3
C[C@@H]1CCCCO[C@H](CN(C)C)[C@H](C)CN([C@H](C)CO)C(=O)c2cc(NS(=O)(=O)c3ccc(Cl)cc3)ccc2O1 | -16.2 | -1.3
COc1ccc(C#Cc2ccc3c(c2)[C@@H]2[C@@H](CCN2C(=O)C2CC2)[C@@H](CO)N3)cc1 | -48.0 | -4.0
COc1cccc(S(=O)(=O)N(C)C[C@H]2OCc3ccccc3-c3c(n(C)c4ccccc34)C(=O)N([C@H](C)CO)C[C@@H]2C)c1 | -55.7 | 3.0
C[C@H]1CN([C@@H](C)CO)C(=O)c2c(c3ccccc3n2C)-c2ccccc2CO[C@H]1CN(C)C(=O)Nc1cccc(C(F)(F)F)c1 | -68.5 | 12.5
CCS(=O)(=O)Nc1ccc2c(c1)C(=O)N(C)C[C@H](OC)[C@H](C)CN(Cc1nccs1)[C@@H](C)CO2 | 1.4 | -2.3
C[C@@H]1CN([C@H](C)CO)C(=O)c2c(c3ccccc3n2C)-c2ccccc2CO[C@H]1CN(C)Cc1ccccc1C(F)(F)F | -63.0 | 29.6
COc1ccc(S(=O)(=O)Nc2ccc3c(c2)C(=O)N([C@@H](C)CO)C[C@@H](C)[C@H](CN(C)C(=O)Nc2cccc4ccccc24)OCCCC[C@@H](C)O3)cc1 | -32.8 | nt
CCCN(C)C[C@@H]1OCCCC[C@@H](C)Oc2ccc(NS(=O)(=O)c3ccc(OC)cc3)cc2C(=O)N([C@H](C)CO)C[C@@H]1C | -45.1 | -0.1
COc1ccccc1NC(=O)N(C)C[C@H]1Oc2ncc(C#CC(C)C)cc2C(=O)N([C@H](C)CO)C[C@H]1C | -1.2 | 0.7
Cc1noc(C)c1NC(=O)Nc1ccc2c(c1)C(=O)N([C@@H](C)CO)C[C@@H](C)[C@@H](CN(C)C(=O)NC1CCCCC1)OCCCC[C@@H](C)O2 | -25.0 | 3.9
COCC(=O)N(C)C[C@H]1Oc2cc(-c3ccc(C#N)cc3)ccc2S(=O)(=O)N([C@@H](C)CO)C[C@@H]1C | -10.7 | -6.0
